KCNQ2 block = blocks the rat KCNQ2 potassium channel; B-score at 10 µM; actives 1.1% (n = 310,000); CHO-K1 KCNQ2, FluxOR thallium flux, 20 min; active compounds read low; AID 2156;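 active = fluorescence ratio B-score at most minus 3 library SDs, with starting brightness B-score within 2 library SDs, cut at about -5.5 in these data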
KCNQ2 enhance = potentiators of rat KCNQ2 potassium channel; O88943; CHO-K1 KCNQ2, FluxOR thallium flux fluorescence; active compounds read high; B-score at 10 µM; actives 0.54% (n = 310,000); AID 2239;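 active = fluorescence ratio B-score at least 3 SD of library B-scores, with initial fluorescence B-score within 3 of them, cut at about 5.3 in these data; same plate scores as AID 2156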;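 also: B-score of peak minus minimum over baseline fluorescence ratio after K+ and Tl+ stimulus; positive B-score means potentiation of KCNQ2 with more thallium influx and brighter signal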
Kir21 conf inh = confirmation of mouse Kir2.1 potassium channel inhibitors | shares compounds with KCNQ2 enhance | Kir2.1-expressing cells, FluxOR thallium flux fluorescence; active compounds read low | Tl flux remaining, % of negative control (active compounds read low), % at 10 µM | actives 41% (n = 2,300);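 active = Primary-screen hit whose thallium flux fell at least 3 control SD below untreated wells in both duplicates, with normal baseline fluorescence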
Target sequence (P35561 whole entry, looked up): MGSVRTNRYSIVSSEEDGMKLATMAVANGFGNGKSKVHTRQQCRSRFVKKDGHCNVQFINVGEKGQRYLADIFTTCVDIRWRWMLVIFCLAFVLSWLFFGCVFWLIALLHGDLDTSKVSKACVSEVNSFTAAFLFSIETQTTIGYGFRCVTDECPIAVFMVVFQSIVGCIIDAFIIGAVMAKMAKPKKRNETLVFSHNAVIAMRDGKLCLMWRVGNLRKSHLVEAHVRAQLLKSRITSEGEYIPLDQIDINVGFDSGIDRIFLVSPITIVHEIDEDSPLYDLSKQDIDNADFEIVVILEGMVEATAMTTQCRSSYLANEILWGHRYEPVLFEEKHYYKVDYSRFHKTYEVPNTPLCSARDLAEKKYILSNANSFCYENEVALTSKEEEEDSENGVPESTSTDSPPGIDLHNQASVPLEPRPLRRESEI
HEK293 ctr = alters thallium flux in parental HEK293 cells, Kir2.1 counter-screen; FluxOR signal as % of negative control (100 = no effect), % at 10 µM; FluxOR thallium flux fluorescence; 0% = unstimulated blank wells; shares compounds with KCNQ2 enhance; actives 19% (n = 2,300);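 active = dye signal at least 3 control SD above or below untreated wells in both duplicates, raw fluorescence within 3, either direction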;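 also: percent is based on the flux ratio of peak minus minimum fluorescence over baseline F0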
CHO-K1 Tl ctr = counter-screen for KCNQ2 potentiators: effect in parental CHO-K1 cells; shares compounds with KCNQ2 enhance; FluxOR thallium flux fluorescence; zero = vehicle mean+3SD, 100% = vehicle-minus-blank window; activity increase over 3SD of controls, % at 10 µM; actives 43% (n = 1,200); AID 2282;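 active = signal rise of at least 3 SD above the untreated control mean, in both duplicate wells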;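 also: counter screen of KCNQ2 potentiator hits so any rise reflects channel-independent effects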
KCNQ1 sel pot = tests whether KCNQ2 potentiators also act on human KCNQ1; AID 2283; shares compounds with KCNQ2 enhance; CHO KCNQ1 stable, FluxOR thallium flux fluorescence; beyond 3SD, as % of vehicle-control signal; actives 28% (n = 1,200); activation over 3SD threshold, % at 10 µM;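 active = fluorescence ratio rise of at least 3 SD of vehicle wells above their mean, in both replicate wells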
KCNQ2 pot conf = rat KCNQ2 channel potentiator confirmation; shares compounds with KCNQ2 enhance; CHO-KCNQ2 cells, FluxOR thallium flux fluorescence; potentiation, less the hit threshold, % at 10 µM; actives 68% (n = 1,200);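 active = fluorescence ratio rising 3 SD or more over the vehicle control mean in both replicates, plus primary screen hit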;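 also: peak minus minimum thallium fluorescence divided by baseline after K/Tl stimulus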
Kir21 spec = selectivity of KCNQ2 potentiators: effect on mouse Kir2.1 | HEK293 Kir2.1, FluxOR thallium flux fluorescence | activity over 3SD threshold, % at 10 µM | actives 2% (n = 1,200) | shares compounds with KCNQ2 enhance | AID 2345;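 active = fluorescence ratio rise of at least 3 SD above the vehicle-control mean, seen in both replicates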
KCNQ2 W236L pot = KCNQ2 potentiators acting on retigabine-insensitive rat KCNQ2 W236L mutant. shares compounds with KCNQ2 enhance. CHO KCNQ2-W236L, automated patch clamp current. current increase over 3SD of negative controls (%), active compounds read high, % at 25 µM. actives 10% (n = 940);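 active = current increase at least 3 SD of the untreated controls above them in both duplicate recordings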
A number is an active result; i = inactive; nt = no result shown. Rows were chosen to be rich in hits. Some 1.6% of all compounds tested hit in one or more screens of this group.

SMILES	KCNQ2 block	KCNQ2 enhance	Kir21 conf inh	HEK293 ctr	CHO-K1 Tl ctr	KCNQ1 sel pot	KCNQ2 pot conf	Kir21 spec	others
COC(CN(C)C(=O)C1CCCN(S(=O)(=O)c2ccc3c(c2)oc(=O)n3C)C1)OC (stereo not given)	i	i	nt	nt	nt	nt	nt	nt
CCn1c(CCNC(=O)c2ccc(OC)cc2)nnc1SCc1ccc(Cl)c(Cl)c1	i	nt	67.0%	i	nt	nt	nt	nt
CN1C(=O)CCC(CCC(=O)O)(c2ccccc2O)C1=O (stereo not given)	i	i	nt	nt	nt	nt	nt	nt
COC(=O)Oc1ccc(/C=N/NC(=O)CSCc2ccccc2Br)cc1OC	i	nt	nt	nt	nt	nt	nt	nt
CCc1cc(=O)oc2cc(OC(=O)c3ccco3)ccc12	i	nt	nt	nt	nt	nt	nt	nt
Cc1ccc(NC(=O)CCOc2ccccc2)c(C)c1	i	6.05	i	i	i	49.3	5.5	i	KCNQ2 W236L pot=i
O=C(O)c1cc(-c2cccs2)nn1-c1cccc(Cl)c1	i	8.9	i	i	16	28	i	i	KCNQ2 W236L pot=i
Cc1cc(C)c(S(=O)(=O)N2CCC(C(=O)NCc3ccc(Cl)cc3Cl)CC2)c(C)c1	i	6	i	i	i	i	i	i
CC(=O)OC1=C(C#N)Cn2ccc3cccc1c32	i	i	55.0%	i	nt	nt	nt	nt
Cc1cc(C)n(C(=O)c2cccc(S(=O)(=O)N3CCOCC3)c2)n1	i	nt	nt	nt	nt	nt	nt	nt
Cc1ccc(C(C(=O)NCc2ccc(F)cc2)N(C(=O)c2csnn2)C2CC2)cc1 (stereo not given)	i	nt	nt	nt	nt	nt	nt	nt
COc1ccc(Cl)cc1C(=O)Nn1c(-c2cccs2)nc2ccccc2c1=O	i	i	nt	nt	nt	nt	nt	nt
CCSc1nnc(NC(=O)CC)s1	i	i	nt	nt	nt	nt	nt	nt
CCc1ccc(N2C(=O)CC(N3CCN(Cc4ccc5c(c4)OCO5)CC3)C2=O)cc1 (stereo not given)	i	i	nt	nt	nt	nt	nt	nt
O=C(O)/C=C/C(=O)c1ccc2c(c1)CCc1ccccc1-2	i	8.56	nt	nt	30.1	i	35.2	i	KCNQ2 W236L pot=i
Cc1cc(C)c(S(=O)(=O)/N=C2\C=C(Nc3ccc(C(=O)O)cc3)C(=O)c3ccccc32)c(C)c1	i	7.87	i	i	9.1	i	i	i	KCNQ2 W236L pot=i
Cc1ccc(C(c2ccc(C)o2)c2cccc([N+](=O)[O-])c2O)o1	i	nt	nt	nt	nt	nt	nt	nt
CCOC(=O)c1c(N)sc2c(OCC)c(Br)ccc12	i	i	nt	nt	nt	nt	nt	nt
C=CCn1c(SCC(=O)Nc2ccc(C(=O)O)cc2)nnc1-c1cccnc1	i	nt	nt	nt	nt	nt	nt	nt
COc1ccccc1C(=O)NCC(C)(C)CN=C1NS(=O)(=O)c2ccccc21	i	i	nt	nt	nt	nt	nt	nt
CCN(CC(=O)Nc1ccc(NC(C)=O)cc1)C(=O)c1cc(CN2C(=O)c3ccccc3C2=O)ccc1OC	i	nt	nt	nt	nt	nt	nt	nt
COc1ccccc1C(=O)NNC(=O)C(=O)NC1CCCCC1	i	8.5	i	321%	i	33	42	i	KCNQ2 W236L pot=i
O=C(NC(=S)Nc1ccccn1)c1cc(-c2ccccc2)nc2ccccc12	i	i	nt	nt	nt	nt	nt	nt
CCCCn1c(N)c(N(CC(C)C)C(=O)c2ccc3c(c2)NC(=O)C(C)S3)c(=O)[nH]c1=O (stereo not given)	i	nt	nt	nt	nt	nt	nt	nt
O=C(CN(C(=O)CCC(=O)Nc1ccccn1)c1ccc2c(c1)OCO2)NCc1ccc(F)cc1	i	i	nt	nt	nt	nt	nt	nt
SMILES	KCNQ2 block	KCNQ2 enhance	Kir21 conf inh	HEK293 ctr	CHO-K1 Tl ctr	KCNQ1 sel pot	KCNQ2 pot conf	Kir21 spec	others
O=C(CCNS(=O)(=O)c1ccccc1F)N1CCN(S(=O)(=O)c2cccc(F)c2)CC1	i	nt	nt	nt	nt	nt	nt	nt
CC1CCN(C(=O)COc2ccc3ccccc3c2Br)CC1	i	16.2	i	i	i	i	31.7	i	KCNQ2 W236L pot=i
C/C(=C/CCC(C)[C@H]1CC[C@@]2(C)C3=C(CC[C@]12C)[C@@]1(C)CCC(=O)C(C)(C)[C@@H]1CC3)C(=O)O (stereo not given in full)	i	21.4	i	i	1.4	i	i	i
Cc1ccc2nc(CCCc3nc4ccc(C)cc4[nH]3)[nH]c2c1	i	nt	70%	i	nt	nt	nt	nt
CCc1ccc(NC(=O)C(C)OC(=O)C2CCC(=O)N2)cc1 (stereo not given)	i	nt	nt	nt	nt	nt	nt	nt
Cc1cc2ccc3ccccc3c2cc1CN(C)C	i	nt	13.0%	i	nt	nt	nt	nt
Cn1c(-c2cccc(Br)c2)cnc1NCc1ccccc1O	i	5.6	75%	i	2.7	8.7	i	i
COc1cccc(CN(C)C(=O)c2sccc2-c2ccccc2)c1OC	i	nt	nt	nt	nt	nt	nt	nt
Cc1ccc([N+](=O)[O-])cc1Nc1nc(N2CCCC2)nc(N2CCCC2)n1	i	i	nt	nt	nt	nt	nt	nt
Cc1onc(-c2ccccc2)c1CNS(=O)(=O)c1ccccc1[N+](=O)[O-]	i	i	60.5%	i	nt	nt	nt	nt
COc1ccccc1CNC(=O)c1sccc1-c1ccccc1	i	nt	74%	i	nt	nt	nt	nt
COc1ccccc1CN=C1Nc2ccccc2CS1	i	nt	58%	i	nt	nt	nt	nt
COc1cc(/C=C2/C(=O)NN(c3ccc(C)c(Cl)c3)C2=O)cc([N+](=O)[O-])c1O	i	nt	nt	nt	nt	nt	nt	nt
OCC[C@@H]1C[C@H](O)[C@@H](O)[C@@]2(CCCc3ccccc3O2)O1	i	nt	nt	nt	nt	nt	nt	nt
CCN(CC)S(=O)(=O)c1ccc(N2CCOCC2)c(NC(=O)CCOc2ccccc2)c1	i	nt	nt	nt	nt	nt	nt	nt
COc1cc(OC)c(OC)cc1CCC(C)NCCC(c1ccccc1)c1ccccc1 (stereo not given)	i	i	48.5%	i	nt	nt	nt	nt
O=C(NC(=S)Nc1cccc(C(F)(F)F)c1)c1csnn1	i	18	i	442%	i	i	80	i	KCNQ2 W236L pot=i
CCOc1cc(N2CCOCC2)c(OCC)cc1NC(=O)CC12CC3CC(CC(C3)C1)C2	i	23	i	i	i	i	113	i	KCNQ2 W236L pot=0.7%
COc1ccc(-c2nnc(NC(=O)c3ccc(S(=O)(=O)N(C)CC4CCCO4)cc3)o2)c(OC)c1 (stereo not given)	i	i	nt	nt	nt	nt	nt	nt
C=CCOc1c(Br)cc(CNc2ccc3[nH]c(=O)[nH]c3c2)cc1OCC	i	i	nt	nt	nt	nt	nt	nt
CC(=O)N1CCOc2ccc(S(=O)(=O)NC(C)c3ccccc3)cc21 (stereo not given)	i	nt	nt	nt	nt	nt	nt	nt
Cc1ccccc1-c1cnn(-c2cccc([N+](=O)[O-])c2)c1N	i	i	nt	nt	nt	nt	nt	nt
COc1ccc(-c2cc(C3CCN(C(=O)OC(C)(C)C)CC3)[nH]n2)cc1	i	nt	nt	nt	nt	nt	nt	nt
OCCNCCNCc1ccccc1OCc1ccccc1	i	nt	nt	nt	nt	nt	nt	nt
COc1ccc(C(=O)NCC(=O)OCC(=O)Nc2sccc2C#N)cc1OC	i	nt	nt	nt	nt	nt	nt	nt
O=C(c1ccco1)N1CCN(C(=O)c2ccc(COc3ccc4c(c3)CCC4)o2)CC1	i	nt	nt	nt	nt	nt	nt	nt
Cc1ccc(Cl)cc1NC(=O)COC(=O)CC1CC2CCC1C2 (stereo not given)	i	nt	nt	nt	nt	nt	nt	nt
